Among all 75,000 compounds or so, about 5,700 (7.6%) were called active. Entries that show only a call come without a potency. About 7% were inconclusive and are not listed. This excerpt belongs to a sample that is enriched for actives. A number with no mark means an inactive call. Calls follow the shape of the dose curve; as a rule, active = well fitted inhibition curve with a large enough effect; inconclusive = small, poorly fitted or top-dose-only effect; inactive = no such curve, though single readings can be large or run the other way.

The record followed here is PubChem BioAssay AID893 (National Center for Advancing Translational Sciences (NCATS), 2007).
Potency is read from the fitted curve at half-maximal effect.

The assay deals with 3-hydroxyacyl-CoA dehydrogenase type-2 (Homo sapiens) (UniProt Q99714). Briefly: qHTS Assay for Inhibitors of HSD17B4, hydroxysteroid (17-beta) dehydrogenase 4. Also: nearly all actives have a fitted effect of over 70% in size. To be noted: recombinant HSD17B10, NADH fluorescence kinetic; series mostly up to 57.1 µM. The text has this: Assay Overview: NIH Molecular Libraries Screening Centers Network [MLSCN] NIH Chemical Genomics Center [NCGC] Structural Genomics Consortium [SGC] Grant number: None HADH2: Hydroxyacyl-Coenzyme A dehydrogenase, type II, was supplied by researchers at the Structural Genomics Consortium, Oxford University lab (PI Udo Oppermann). The mitochondrial enzyme 17-hydroxysteroid dehydrogenase type 10 (HSD17-10) previously classified as type II hydroxyacyl-CoA dehydrogenase (HADH2) catalyzes the NAD+ dependent oxidation of a variety of substrates including acyl-CoAs, androgens and neurosteroids as well as bile acids(Shafqat N, Marschall HU, Filling C, et al. Biochemical Journal. 2003;376(Pt 1):49-60). […] The enzyme was produced by E.coli fermentation as His-tagged recombinant for the purpose of X-ray structure determination, and had been mass-spectrometry characterized. Inhibition of HADH2 activity was screened by utilizing beta-hydroxybutyryl coenzyme A as an electron donor and NAD+ as an electron acceptor/cofactor. An increase in the fluorescence intensity due to conversion of NAD+ to NADH was used to measure the enzyme activity.
Assay Protocol: Buffer: 100 mM Tris-HCl pH 9.0, containing 0.01 % Tween-20. Reagents/Controls: Buffer in columns 3 and 4 as negative control (no enzyme). Substrate/cofactor solution: 1 mM NAD+ and 90 uM beta-hydroxybutyryl coenzyme A (Sigma-Aldrich, St. Louis, MO) final concentrations dispensed throughout the plate. Enzyme: 20 nM HADH2 final concentration in columns 1, 2, 5-48. Column 1 is neutral (100% activity). Column 2 contained titration of apomorphine (Sigma-Aldrich, A 4393, PubChem CID 2215, top concentration 500 uM, then 1:2 dilution in duplicate) Assay Steps: Three uL of enzyme were dispensed to 1536-well Greiner black solid bottom plates. Compounds and controls (23 nL) were transferred via Kalypsys PinTool. The plates were incubated for 15 min at room temperature, and then 1 uL of substrate/cofactor solution was added to start the reaction. The plates were immediately transferred to and read every 30 seconds for 4 min on ViewLux High-throughput CCD imager (Perkin-Elmer) using 360 nm excitation and 450 nm emission fluorescence protocol. The fluorescence intensity difference between the last and the first time points was used to compute reaction progress.
In the case of `NCC[Se][Se]CCN`, the Potency was 0.794 µM (active). Consider `CC(C)(C)[C@]1(O)C[C@@H]2OC(=O)C[C@@]23C(=O)O[C@@H]2OC(=O)[C@H](O)[C@]213`, for which the Potency entry is “inactive”. Still for that read-out and setting: the same measure for `CCN1C[C@@]2(COC)CC[C@H](OC)[C@]34[C@@H]1[C@]1(OCO[C@@]15C[C@@H](OC)C1C[C@H]3[C@H]5[C@@H]1OC)[C@H](O)[C@@H]24`: “inactive”. Regarding `c1ccc(CN2CC[C@@]3(CCCNC3)C2)cc1`, the Potency entry is “inactive”. On to `CC(=O)c1c(O)c(C)c(O)c(Cc2c(O)c3c(c(C(=O)/C=C\c4ccccc4)c2O)OC(C)(C)C=C3)c1O`, for which the Potency is 31.6 µM (active).

Regarding `N[C@H](C(=O)O)c1cc(=O)[nH]o1`, the Potency entry is “inactive”. For `CCCCN1C2CCC1CC(OC(c1ccc(F)cc1)c1ccc(F)cc1)C2` (centres undefined), the Potency entry was “inactive”. Still for that read-out and setting: under `c1ccc(CCCCN2CCC(c3ccccc3)CC2)cc1` stands “inactive”; under `O=C(NCC(c1cccnc1)N1CCN(c2ccccc2)CC1)Oc1ccccc1` (centres undefined), “inactive”. Still for that read-out and setting: under `CC(=O)OC1C2CCC3C1(CC(O)[C@@]1(O)[C@@H](CC(O)C1(C)C)[C@]3(C)O)C[C@@]2(C)O` (some centres undefined) stands “inactive”; under `CN(C)C1C(=O)C(C(N)=O)=C(O)[C@@]2(O)C(=O)C3=C(O)c4c(O)cccc4[C@@](C)(O)C3C[C@@H]12` (some centres undefined), “inactive”.

Take `CCOC(=O)c1c(N)n(Cc2ccccc2)c2nc3ccccc3nc12`: the Potency is 15.8 µM (active). On the same count and under the same terms, under `CN1C2CC3CC1C(O3)C2O` (centres undefined) stands “inactive”. Still for that read-out and setting: under `ClC(Cl)=C(Cl)C(Cl)=C(Cl)Cl` stands “inactive”; under `CCN(CC)CCOC(=O)c1cc2cc(COC)ccc2o1`, 25.1 µM (active). Still for that read-out and setting: under `COc1cc2c(cc1OC)[C@@H]1C(=O)c3ccc(O)c(CC=C(C)C)c3OC1CO2` (some centres undefined) stands “inactive”. For the compound `CNC(C)[C@@H](O)c1ccccc1` (some centres undefined), the Potency entry was “inactive”. In the case of `Cc1cccc(-n2c(C)nc3cc(C(=O)N4CCC5(CC4)OCCO5)ccc32)c1`, the Potency result was “inactive”. Still for that read-out and setting: under `CC[C@@](O)(C(=O)O)c1cc2n(c(=O)c1CO)Cc1cc3ccccc3nc1-2` stands 3.16 µM (active); under `Fc1ccc(C(OCCN2CCN(C/C=C\c3ccccc3)CC2)c2ccc(F)cc2)cc1`, “inactive”.

For the compound `C[C@@]12CC[C@H](O)C[C@@H]1CC[C@@H]1[C@@H]2CC[C@@]2(C)[C@@H](C3=CC(=O)OC3)[C@H](O)C[C@]12O`, the activity change, negative = inhibition is 5.61% [at 11.4 µM].

Regarding `CS(=N)(=O)CC[C@H](N)P(=O)(O)O` (some centres undefined), the activity change, negative = inhibition was -1.1% [at 11.4 µM].

As for `CCCCC#N`, the Potency result was “inactive”. Take `C=CCSSCC=C`: the Potency entry was “inactive”. Still for that read-out and setting: the same measure for `N[C@H](Cc1o[nH]c(=O)c1Cl)C(=O)O`: “inactive”. `C[C@@]12CCC3C(CC[C@@H]4CC(O)CC[C@@]34C)C1CCC2O` (some centres undefined): the Potency result was “inactive”. Turning to `CCNC[C@H](O)c1cccc(O)c1`, the Potency entry was “inactive”.

For `O=C(c1cc(-c2ccncc2)nc2ccccc12)N1CCC2(CC1)OCCO2`, the Potency entry was “inactive”. The same measure, in the same setting: the same measure for `C[C@H]1CC[C@@]2(NC1)O[C@@H]1C[C@H]3[C@@H]4CC=C5C[C@@H](O)CC[C@]5(C)[C@@H]4CC[C@]3(C)[C@@H]1[C@@H]2C`: “inactive”. Same read-out and setting: the same measure for `COC1CC(OC2CC[C@@]3(C=O)C4CC[C@]5(C)C(C6=CC(=O)OC6)CC[C@@]5(O)C4CC[C@]3(O)C2)OC(C)C1O` (some centres undefined): “inactive”; for `CN1[C@@H]2CC[C@H]1CC(NC(=O)c1nn(C)c3ccccc13)C2` (some centres undefined): 20 µM (active). Same read-out and setting: the same measure for `CCC(C)C(=O)O[C@@H]1C[C@@]2(C)C(c3ccoc3)OC(=O)CC23OC2(C)O[C@@]14[C@@]1(C)C(CC(=O)OC)C5(C)CC1(O)C(O)(C5OC(=O)C1(C)OC1C)C(OC(C)=O)[C@@]34O2` (some centres undefined): “inactive”.

`CC1=CC(=O)C2=C(C)C[C@H](O)[C@H]3[C@H](C)C(=O)O[C@@H]3C12` (some centres undefined): the Potency entry was “inactive”.

Regarding `O=C(c1cc2nc(-c3ccccc3)cc(-c3ccccc3)n2n1)N1CCC2(CC1)OCCO2`, the Potency is 31.6 µM (active). On the same count and under the same terms, the same measure for `CC(C)CC(C)Nc1ccc(Nc2ccccc2)cc1` (centres undefined): “inactive”.

`COc1ccc(C2Oc3c(I)c(OC)cc(OC)c3CC2O)cc1OC` (centres undefined): the Potency entry was “inactive”. With `Cc1cccc2c3c(ccc12)C1=C(C(=O)C3=O)C(C)CO1` (centres undefined), the Potency is 20 µM (active).

Take `c1csc(CN2CCCC3(CCNCC3)C2)n1`: the Potency result was “inactive”. Turning to `NC(=O)c1ccc(OC[C@H](O)CN2CC=C(c3ccc(F)cc3)CC2)cc1`, the Potency entry was “inactive”. For `Clc1ccccc1`, the Potency entry was “inactive”. Still for that read-out and setting: under `CC(C)(c1ccc(OC[C@@H]2CO2)cc1)c1ccc(OC[C@H]2CO2)cc1` stands “inactive”; under `CCOC(=O)c1c(-c2ccccc2)oc2ccc(OC(=O)N(C)C)cc12`, 31.6 µM (active); under `CC(C)(Cc1c[nH]c2ccc(Cl)cc12)NCCOc1ccccc1OCC1CC1`, “inactive”.

`N#Cc1c(Cl)c(Cl)c(Cl)c(C#N)c1Cl`: the Potency result was “inactive”. Consider `Cc1ccc(S(=O)(=O)O[C@H]2CN3CCC2CC3)cc1`, for which the activity change, negative = inhibition was 7.71% [at 11.4 µM]. Turning to `c1ccc(N2CC[C@@]3(CCCNC3)C2)nc1`, the Potency was 31.6 µM (active).

Take `CC(C)(C)C(O)(CCc1ccc(Cl)cc1)Cn1cncn1` (centres undefined): the Potency entry is “inactive”. For the compound `CC[C@@H]1CN2CC[C@@H]1C[C@H]2[C@H](O)c1ccnc2ccc(OC)cc12`, the Potency is 25.1 µM (active). The same measure, in the same setting: under `N#CCCCl` stands “inactive”; under `CCN1C[C@]2(COC)C(O)C[C@H](OC)[C@@]34C5C[C@]6(O)C(OC)C(O)[C@](OC(C)=O)(C5C6OC(=O)c5ccccc5)C(C(OC)C23)C14` (some centres undefined), “inactive”.

For the compound `O=C1C2(Cl)C3(Cl)C4(Cl)C(Cl)(Cl)C5(Cl)C3(Cl)C1(Cl)C5(Cl)C24Cl` (centres undefined), the Potency result is “inactive”.

Take `Cc1cccc([C@H](C)c2cnc[nH]2)c1C`: the Potency result is “inactive”.

In the case of `COc1cc(C[C@H](C)N)c(OC)cc1I`, the Potency result is “inactive”.

As to `C[C@H](CCC(=O)O)[C@H]1CC[C@@H]2[C@H]3CC[C@H]4C[C@H](O)CC[C@@]4(C)[C@@H]3CC[C@@]21C`, the activity change, negative = inhibition is -3.04% [at 11.4 µM].
